The structures appear in SMILES notation. Hit rate of the full screen: of about 69,000 compounds, about 8,600 (12%) showed an effect of 50% or more. The sample as a whole holds a higher share of strong results than the screen did.

This experiment deals with Plasmodium berghei. In words: Screen against P. berghei liver stage (PbLuc), transformed with Luciferase, at 10uM. It counts as functional, HepG2. Particulars: tested at 10 uM.
On to `Cc1nn(C)c2ncc(CN3CCN(c4ncccn4)CC3)cc12`, for which the INHIBITION is recorded as 7.3%.

`CCN(CC1CCCO1)S(=O)(=O)N1CCCCCC1` (centres undefined): the INHIBITION is recorded as -9.21%.

As to `CCn1cc(NC(=O)C2CCN(Cc3ccccc3)CC2)cn1`, the INHIBITION came to 21.6%.

For `CCCOCC(=O)N1CCc2c(cccc2S(=O)(=O)N2CCOCC2)C1`, the INHIBITION was 26.7%.

With `O=C(Nc1nccs1)C1CCCN1Cc1ccccn1` (centres undefined), the INHIBITION turned out to be 87.6%.

In the case of `Cn1cc(C(=O)N2CCCC(Cc3cccc4ncccc34)C2)cn1` (centres undefined), the INHIBITION was 85.7%.

Take `O=C(c1cccs1)N1CC[C@@H]2[C@H]1CCC(=O)N2c1ccccc1`: the INHIBITION was 40.3%.

For the molecule `Cc1noc(NC(=O)c2ccc(Br)o2)n1`, the INHIBITION is reported as 31.9%.

Turning to `COCC(=O)N1CCC(c2n[nH]c3nccnc23)CC1`, the INHIBITION came to -22.6%.

As for `CCOCc1ccccc1NC(=O)NCC(C)(O)c1ccsc1` (centres undefined), the INHIBITION was 11%.

`CS(=O)(=O)CCNC(=O)c1cc2ccccc2nc1N1CCCC1`: the INHIBITION was -1.37%.

For `CN(CC(=O)NS(=O)(=O)c1ccsc1)Cc1ccccc1`, the INHIBITION was 9.76%.

As for `c1ccc(CNc2ccccc2N2CCCC2)nc1`, the INHIBITION is on record as 74.8%.

Turning to `CCC(CN1CCCCC1)NC(=O)C1(c2ccc(F)cc2)CC1` (centres undefined), the INHIBITION stood at 48.2%.

As for `CC(C)COCCC(=O)Nc1ccc2oc(=O)n(CCN(C)C)c2c1`, the INHIBITION is -3.08%.

Regarding `CS(=O)(=O)N1CC[C@H]2[C@H](C[C@@H](Cn3cncn3)N2CC2CC2)C1`, the INHIBITION is -28.2%.

Regarding `CS(=O)(=O)N1CCc2sc(C(=O)NCCc3ccccn3)cc21`, the INHIBITION is reported as -47.8%.

Take `Cc1noc(C)c1-c1cccc(CC2CCN(C(=O)c3cc[nH]n3)C2)n1` (centres undefined): the INHIBITION is 46.1%.

For `CC(C)NC(=O)C1CN(C(=O)Nc2ccc(F)cc2)CC12CCOCC2` (centres undefined), the INHIBITION is reported as 14.8%.

Consider `O=C(c1ccc(F)cc1)N(CCCO)S(=O)(=O)c1cccs1`, for which the INHIBITION is 67.4%.

Take `CC(C)Nc1n[nH]c2nc(C3CCN(C(=O)c4ccccn4)C3)ccc12` (centres undefined): the INHIBITION is given as -7.66%.

Consider `COCc1ncn2c1CN(C(=O)c1ccc[nH]1)CC2`, for which the INHIBITION worked out at -20.1%.

With `COCC(=O)N1CC[C@@H]2CN(Cc3cccnc3)S(=O)(=O)[C@@H]2CC1`, the INHIBITION is recorded as 43%.

As for `Cc1nc(Nc2nnc(C)s2)cc(C2CCCN2c2ccncn2)n1` (centres undefined), the INHIBITION is listed as 25.6%.

In the case of `Cc1cc(C)nc(N2CCC(C(=O)Nc3ccc(C(C)C)cc3)CC2)n1`, the INHIBITION is on record as 20.2%.

On to `O=C(c1cnccn1)N1CCCC(c2cccc(-n3ccnc3)n2)C1` (centres undefined), for which the INHIBITION was 50.1%.

Regarding `CN1CCCN(C[C@@H]2CN(c3nc(C(N)=O)cs3)C[C@@H]2CO)CC1`, the INHIBITION stood at 20.3%.

Turning to `Cn1cc(CN2CCC3(CC2)CN(C(=O)c2cnccn2)CCO3)cn1`, the INHIBITION is recorded as -13.2%.

For the molecule `O=C(Nc1nnc(C(F)F)s1)N[C@H](CCO)c1ccccc1`, the INHIBITION came to 20.9%.

As to `CSc1ccccc1NC(=O)C1CSc2ncc(C)c(=O)n2C1` (centres undefined), the INHIBITION was determined as 60%.

For `O=C1N(c2cccnc2)CCC12CCCN(Cc1ccoc1)C2` (centres undefined), the INHIBITION turned out to be -29.3%.

`Cc1ccc(-c2noc(CCC(=O)NC(C)Cn3cccn3)n2)cc1` (centres undefined): the INHIBITION was 22.6%.

As for `O=C1COc2ccc(S(=O)(=O)NCCC3=CCCCC3)cc2N1`, the INHIBITION was -13.6%.

On to `Cc1ccc(S(=O)(=O)N2CCC(Oc3cccnn3)CC2)c(C)c1`, for which the INHIBITION stood at 49.7%.

On to `COCC(=O)N1CCN(Cn2nc(C)c(Br)c2C)CC1`, for which the INHIBITION is listed as -36.4%.

Turning to `Cc1cc(C(=O)N2CCCC(c3ccc(C(=O)O)cc3)C2)c(C)o1` (centres undefined), the INHIBITION is on record as 9.52%.

Regarding `CCNC(=O)C1(Cc2cc(-c3ccc(C)cc3)no2)CCCN(C)C1` (centres undefined), the INHIBITION is 23%.

Take `CN(C)CC(O)Cn1cc(NCc2ccc(Br)cc2)cn1` (centres undefined): the INHIBITION stood at 33.1%.

With `CN1CCC(Oc2ccc(NC(=O)c3ccccc3)cc2)CC1`, the INHIBITION was determined as 21.7%.

Turning to `c1ccc(CO[C@H]2CO[C@@]3(CCN(Cc4ccoc4)C3)C2)nc1`, the INHIBITION worked out at 14.2%.

`Cc1cnc(N2CCN3C[C@H](OCc4cccc(C)n4)C[C@H]3C2)nc1`: the INHIBITION is recorded as 42.3%.

Take `O=C(NCC1CC1)c1nnc2ccc(Cl)cc2n1`: the INHIBITION stood at 5.21%.

With `c1cc(CCNc2ncnc3c2CCN(Cc2ccoc2)CC3)ccn1`, the INHIBITION is recorded as 12.8%.

Take `CCn1c(CNC(=O)Nc2nc(C)c(C)o2)nc2ccccc21`: the INHIBITION came out at 44.8%.

On to `COCCN1CCCN(C(=O)NC(C)Cn2cccn2)CC1` (centres undefined), for which the INHIBITION was 42.6%.

As to `O=C(CC1CC1)NCc1cn2c(n1)CN(Cc1nccs1)CC2`, the INHIBITION is 33.4%.

As to `CC(C)CNC(=O)NC(=O)CNc1ccccc1SCC(C)C#N` (centres undefined), the INHIBITION is listed as -7.9%.

In the case of `NC(=O)c1ccc(N2CCCCC2)c(NC(=O)c2cc(Br)ccc2F)c1`, the INHIBITION is 86.8%.

Consider `O=C(CNC(=O)c1cnccn1)Nc1ncc[nH]1`, for which the INHIBITION was found to be 71.2%.

Regarding `CCCC(=O)N1CCc2nc3cc(OC)c(OC)cc3c(=O)n2CC1`, the INHIBITION was determined as 44.1%.

With `Cc1c2ncn(CC(=O)N(C)C)c(=O)c2nn1C`, the INHIBITION is reported as 0%.

With `Cc1c(C(=O)NS(=O)(=O)c2ccc(F)cc2)cnn1CC(C)C`, the INHIBITION is on record as 56%.

Turning to `O=C(CCN1C(=O)CCC1=O)Nc1ccc(Oc2ccc(Cl)cc2)nc1`, the INHIBITION amounted to 51.1%.

For `Cc1nc(COC[C@H]2CC[C@H]3[C@H](CCN3c3ncccn3)O2)cs1`, the INHIBITION came to 42.7%.

The values above are taken from ChEMBL document CHEMBL4513216, “Probing the Open Global Health Chemical Diversity Library for Multistage-Active Starting Points for Next-Generation Antimalarials” (ACS Infect Dis, 2020).
